From PubChem BioAssay (EPA / NIEHS) come the findings set out here.

The target of experiment [1] is Transcription factor E2F1 (Homo sapiens) (UniProt Q01094). The experiment in a line: ATG_E2F_CIS: Attagene CIS-FACTORIAL HepG2 Assay for human E2F Transcription Factor 1 (AID 2282935). The conditions noted are these: HepG2 Attagene cis-reporter, E2F reporter RNA transcripts; actives raise or lower the signal. The method, boiled down:
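Gain or loss of reporter transcript, fitted against DMSO, reflects E2F1-driven transcription. Transiently transfected HepG2 dosed 24 h before RNA isolation. Quantified by fluorescent RT-PCR products separated by capillary electrophoresis.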

Experiment [2] in a line: ATG_M_61_CIS: Attagene CIS-FACTORIAL HepG2 Assay for M61 Transcription Factor (Internal Marker) (AID 2282937). As to conditions: HepG2 Attagene CIS-FACTORIAL M61 internal marker reporter; actives raise or lower the signal. In short, it runs like this:
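Readout: fluorescent reporter mRNA fragments resolved by capillary electrophoresis after RT-PCR. Transiently transfected human HepG2 cells carried MRTU constructs reporting endogenous TF activity; 24 h chemical exposure; gain or loss of signal fitted relative to DMSO.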

The nature of experiment [3]: ATG_EGR_CIS: Attagene CIS-FACTORIAL HepG2 Assay for human Early Growth Response 1 (EGR1) (AID 2282938). The conditions noted are these: HepG2 Attagene CIS-FACTORIAL EGR reporter mRNA; actives raise or lower the signal. In short, it runs like this: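 Read-out: fluorescent reporter-mRNA fragments resolved by capillary electrophoresis after RT-PCR, 24 h post-dose in transiently transfected HepG2. Endogenous transcription-factor activity reported via cis-element-regulated reporter units; gain or loss fitted relative to DMSO.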

Experiment [4] can be described thus: ATG_M_19_CIS: Attagene CIS-FACTORIAL HepG2 Assay for M19 Transcription Factor (Internal Marker) (AID 2282939). The conditions noted are these: HepG2 Attagene CIS-FACTORIAL M19 internal marker reporter; actives raise or lower the signal. The method, boiled down: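 Transfect HepG2 with MRTU reporter library → dose chemical, 24 h → isolate total RNA, reverse-transcribe with oligo(dT) → PCR, 6-FAM label, HpaI cut (2 h, 37 C) → capillary electrophoresis. Bidirectional fit vs DMSO.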

Experiment [5] can be described thus: ATG_ERE_CIS: Attagene CIS-FACTORIAL HepG2 Assay for Estrogen Response Element (ERE) (AID 2282940). As to conditions: HepG2 ERE cis-reporter, Attagene RNA transcript; actives raise or lower the signal. The method, boiled down: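 Transient MRTU transfection of human HepG2; cis-element promoters; 24 h dosing; total RNA → RT (oligo dT) → PCR → 6-FAM primer extension → HpaI digest → CE fluorescence. Bidirectional fit, DMSO baseline.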

The nature of experiment [6]: ATG_Ets_CIS: Attagene CIS-FACTORIAL HepG2 Assay for human Erythroblast Transformation Specific (ETS) (AID 2282941). The conditions noted are these: HepG2 ETS cis-reporter transcription, actives raise or lower the signal. In short, it runs like this:
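Cis-regulated reporter mRNA induction in HepG2 (transient transfection), 24 h exposure, RT-PCR plus capillary electrophoresis detection; DMSO serves as negative control and baseline.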

In experiment [7] the target is Hepatocyte nuclear factor 3-beta (Homo sapiens) (UniProt Q9Y261). The experiment in a line: ATG_FoxA2_CIS: Attagene CIS-FACTORIAL HepG2 Assay for human Forkhead box A2 (FOXA2) (AID 2282942). As to conditions: HepG2 cis-reporter transcription factor activity, 24 h; actives raise or lower the signal. In short, it runs like this:
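Readout: fluorescent reporter transcripts resolved by capillary electrophoresis after RT-PCR. Transiently transfected HepG2, 24 h compound exposure, endogenous TF activity at cis promoter elements. Gain or loss of signal fitted relative to DMSO.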

Experiment [8] can be described thus: ATG_FoxO_CIS: Attagene CIS-FACTORIAL HepG2 Assay for human Forkhead box O (FoxO) (AID 2282943). The conditions noted are these: HepG2 Attagene cis-reporter, FoxO element, mRNA; actives raise or lower the signal. In short, it runs like this:
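Endogenous transcription factor activity read from multiplexed cis-promoter reporter transcripts in transiently transfected HepG2, 24 h after dosing. Reporter RNA measured via RT-PCR plus capillary electrophoresis of FAM-labeled products; gain or loss relative to DMSO.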

A short description of experiment [9]: ATG_GATA_CIS: Attagene CIS-FACTORIAL HepG2 Assay for human GATA Binding Protein (AID 2282944). The conditions noted are these: HepG2 GATA cis-element reporter, Attagene multiplex mRNA; actives raise or lower the signal. The method, boiled down: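 Transient MRTU transfection, HepG2, 24 h compound exposure. Total RNA → oligo(dT) RT → PCR → 6-FAM primer extension → HpaI cut → CE. Bidirectional fit vs DMSO.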

The source made the active and inactive calls. Rule for the calls: active = hit-call score of the fitted dose curve at least 0.9, where 1 is the maximum; inactive = score below 0.9.

Hepatocyte nuclear factor 3-beta (Homo sapiens), sequence (Q9Y261 whole entry, looked up): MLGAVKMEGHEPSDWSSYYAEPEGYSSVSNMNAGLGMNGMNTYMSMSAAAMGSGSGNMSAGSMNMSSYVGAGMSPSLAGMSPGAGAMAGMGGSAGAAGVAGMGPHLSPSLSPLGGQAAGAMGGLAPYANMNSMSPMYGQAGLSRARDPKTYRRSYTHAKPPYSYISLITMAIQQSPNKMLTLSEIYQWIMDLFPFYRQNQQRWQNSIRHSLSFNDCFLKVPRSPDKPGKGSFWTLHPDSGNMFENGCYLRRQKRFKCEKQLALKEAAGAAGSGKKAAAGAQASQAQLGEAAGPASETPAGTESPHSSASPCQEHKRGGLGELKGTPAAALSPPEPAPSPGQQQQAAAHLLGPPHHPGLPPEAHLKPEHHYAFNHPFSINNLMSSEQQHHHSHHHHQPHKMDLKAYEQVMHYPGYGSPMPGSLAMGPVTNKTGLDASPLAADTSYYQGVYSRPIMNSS
Transcription factor E2F1 (Homo sapiens), sequence (Q01094 whole entry, looked up): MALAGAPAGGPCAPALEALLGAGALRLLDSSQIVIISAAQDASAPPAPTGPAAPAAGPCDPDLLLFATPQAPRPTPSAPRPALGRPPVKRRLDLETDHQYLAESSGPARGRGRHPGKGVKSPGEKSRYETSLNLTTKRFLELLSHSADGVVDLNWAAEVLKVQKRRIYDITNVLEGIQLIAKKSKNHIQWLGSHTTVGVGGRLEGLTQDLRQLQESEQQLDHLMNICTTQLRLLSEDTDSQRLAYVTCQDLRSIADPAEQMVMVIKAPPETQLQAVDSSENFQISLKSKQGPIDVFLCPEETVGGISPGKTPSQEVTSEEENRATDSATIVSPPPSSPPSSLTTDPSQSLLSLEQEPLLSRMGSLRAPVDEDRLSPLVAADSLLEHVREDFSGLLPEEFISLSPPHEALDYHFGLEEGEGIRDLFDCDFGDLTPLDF

`C[C@H](CCC(=O)O)[C@H]1CC[C@H]2[C@@H]3CC[C@@H]4C[C@H](O)CC[C@]4(C)[C@H]3CC[C@]12C`: the AC50 in experiment [1] was 25.3 µM (active); in experiment [3] it was 25.2 µM (active); in experiment [4], 169 µM (active); in experiment [7], 170 µM (active). Further, the outcome in experiment [2], in [5], in experiment [6], in experiment [8] and in experiment [9] was inactive.
